Experiments:
Experiment in all cases: SPOT peptide array binding signal intensity (averaged, normalized) (arbitrary units (background-subtracted, floor 0; scale differs between SH3 domains)); higher = stronger binding of the SH3 domain to the peptide
AgAbp1 = molecular target: AgAbp1
How it was run: (§1)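 To measure binding, SH3 domains from four yeast species were fused to GST, expressed in E. coli BL21(DE3) and purified on glutathione Sepharose. Each domain was incubated at 10 μg/ml overnight at 4°C on cellulose membranes with synthetic 15-mer peptides whose cysteines were replaced by serines. Anti-GST antibody, an HRP anti-mouse secondary and luminol were used for detection, and images were quantified with Genespotter. Reported binding signal is normalized, background-subtracted spot intensity averaged over replicates, in arbitrary units that differ between domains.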

AgBbc1 = molecular target: AgBbc1
How it was run: as §1

AgBem1-D1 = molecular target: AgBem1-D1
How it was run: as §1

AgBzz1-D1 = molecular target: AgBzz1-D1
How it was run: as §1

AgBzz1-D2 = molecular target: AgBzz1-D2
How it was run: as §1

AgCyk3 = molecular target: AgCyk3
How it was run: as §1

AgFus1 = molecular target: AgFus1
How it was run: as §1

AgHof1 = molecular target: AgHof1
How it was run: as §1

AgHse1 = molecular target: AgHse1
How it was run: as §1

AgLsb1 = molecular target: AgLsb1
How it was run: as §1

AgLsb4 = molecular target: AgLsb4
How it was run: as §1

AgMyo5 = molecular target: AgMyo5
How it was run: as §1

AgNbp2 = molecular target: AgNbp2
How it was run: as §1

AgRvs167 = molecular target: AgRvs167
How it was run: as §1

AgSho1 = molecular target: AgSho1
How it was run: as §1

AgSla1-D1-D2 = molecular target: AgSla1-D1-D2
How it was run: as §1

AgSla1-D3 = molecular target: AgSla1-D3
How it was run: as §1

CaAbp1-D1 = molecular target: CaAbp1-D1
How it was run: as §1

CaAbp1-D2 = molecular target: CaAbp1-D2
How it was run: as §1

CaBbc1 = molecular target: CaBbc1
How it was run: as §1

CaBem1-D1 = molecular target: CaBem1-D1
How it was run: as §1

CaBzz1-D1 = molecular target: CaBzz1-D1
How it was run: as §1

CaBzz1-D2 = molecular target: CaBzz1-D2
How it was run: as §1

CaCyk3 = molecular target: CaCyk3
How it was run: as §1

CaFus1 = molecular target: CaFus1
How it was run: as §1

CaHof1 = molecular target: CaHof1
How it was run: as §1

CaHse1 = molecular target: CaHse1
How it was run: as §1

CaLsb1 = molecular target: CaLsb1
How it was run: as §1

CaLsb4 = molecular target: CaLsb4
How it was run: as §1

CaMyo5 = molecular target: CaMyo5
How it was run: as §1

CaNbp2 = molecular target: CaNbp2
How it was run: as §1

CaRvs167 = molecular target: CaRvs167
How it was run: as §1

CaRvs167-3 = molecular target: CaRvs167-3
How it was run: as §1

CaSho1 = molecular target: CaSho1
How it was run: as §1

CaSla1-D1-D2 = molecular target: CaSla1-D1-D2
How it was run: as §1

CaSla1-D3 = molecular target: CaSla1-D3
How it was run: as §1

ScAbp1 = molecular target: ScAbp1
How it was run: as §1

ScBbc1 = molecular target: ScBbc1
How it was run: as §1

ScBem1-D1 = molecular target: ScBem1-D1
How it was run: as §1

ScBzz1-D1 = molecular target: ScBzz1-D1
How it was run: as §1

ScBzz1-D2 = molecular target: ScBzz1-D2
How it was run: as §1

ScCyk3 = molecular target: ScCyk3
How it was run: as §1

ScFus1 = molecular target: ScFus1
How it was run: as §1

ScHof1 = molecular target: ScHof1
How it was run: as §1

ScHse1 = molecular target: ScHse1
How it was run: as §1

ScLsb1 = molecular target: ScLsb1
How it was run: as §1

ScLsb2 = molecular target: ScLsb2
How it was run: as §1

ScLsb3 = molecular target: ScLsb3
How it was run: as §1

ScLsb4 = molecular target: ScLsb4
How it was run: as §1

ScMyo3 = molecular target: ScMyo3
How it was run: as §1

ScMyo5 = molecular target: ScMyo5
How it was run: as §1

ScNbp2 = molecular target: ScNbp2
How it was run: as §1

ScPex13 = molecular target: ScPex13
How it was run: as §1

ScRvs167 = molecular target: ScRvs167
How it was run: as §1

ScSho1 = molecular target: ScSho1
How it was run: as §1

ScSla1-D1-D2 = molecular target: ScSla1-D1-D2
How it was run: as §1

ScSla1-D3 = molecular target: ScSla1-D3
How it was run: as §1

SpAbp1-D1 = molecular target: SpAbp1-D1
How it was run: as §1

SpBbc1 = molecular target: SpBbc1
How it was run: as §1

SpBzz1-D1 = molecular target: SpBzz1-D1
How it was run: as §1

SpBzz1-D2 = molecular target: SpBzz1-D2
How it was run: as §1

SpCyk3 = molecular target: SpCyk3
How it was run: as §1

SpHof1 = molecular target: SpHof1
How it was run: as §1

SpHof1-2 = molecular target: SpHof1-2
How it was run: as §1

SpHof1-3 = molecular target: SpHof1-3
How it was run: as §1

SpHse1 = molecular target: SpHse1
How it was run: as §1

SpLsb1 = molecular target: SpLsb1
How it was run: as §1

SpLsb4 = molecular target: SpLsb4
How it was run: as §1

SpMyo1 = molecular target: SpMyo1
How it was run: as §1

SpNbp2 = molecular target: SpNbp2
How it was run: as §1

SpPex13 = molecular target: SpPex13
How it was run: as §1

SpRvs167 = molecular target: SpRvs167
How it was run: as §1

SpSla1-D1-D2 = molecular target: SpSla1-D1-D2
How it was run: as §1

SpSla1-D3 = molecular target: SpSla1-D3
How it was run: as §1

RMVRRRPLRVQFSAR
SPOT peptide array binding signal intensity (AgAbp1): 341 | SPOT peptide array binding signal intensity (AgBbc1): 152 | SPOT peptide array binding signal intensity (AgBem1-D1): 477 | SPOT peptide array binding signal intensity (AgBzz1-D1): 102 | SPOT peptide array binding signal intensity (AgBzz1-D2): 93.5 | SPOT peptide array binding signal intensity (AgCyk3): 3 | SPOT peptide array binding signal intensity (AgFus1): 2500 | SPOT peptide array binding signal intensity (AgHof1): 44.8 | SPOT peptide array binding signal intensity (AgHse1): 1410 | SPOT peptide array binding signal intensity (AgLsb1): 16.5 | SPOT peptide array binding signal intensity (AgLsb4): 606 | SPOT peptide array binding signal intensity (AgMyo5): 2.5 | SPOT peptide array binding signal intensity (AgNbp2): 1110 | SPOT peptide array binding signal intensity (AgRvs167): 10.8 | SPOT peptide array binding signal intensity (AgSho1): 634 | SPOT peptide array binding signal intensity (AgSla1-D1-D2): 284 | SPOT peptide array binding signal intensity (AgSla1-D3): 28.2 | SPOT peptide array binding signal intensity (CaAbp1-D1): 820 | SPOT peptide array binding signal intensity (CaAbp1-D2): 810 | SPOT peptide array binding signal intensity (CaBbc1): 247 | SPOT peptide array binding signal intensity (CaBem1-D1): 495 | SPOT peptide array binding signal intensity (CaBzz1-D1): 202 | SPOT peptide array binding signal intensity (CaBzz1-D2): 245 | SPOT peptide array binding signal intensity (CaCyk3): 104 | SPOT peptide array binding signal intensity (CaFus1): 3490 | SPOT peptide array binding signal intensity (CaHof1): 2.5 | SPOT peptide array binding signal intensity (CaHse1): 464 | SPOT peptide array binding signal intensity (CaLsb1): 12.5 | SPOT peptide array binding signal intensity (CaLsb4): 1050 | SPOT peptide array binding signal intensity (CaMyo5): 58

RPKRRAPPPVPKKPS
SPOT peptide array binding signal intensity (AgAbp1): 5860 | SPOT peptide array binding signal intensity (AgBbc1): 1090 | SPOT peptide array binding signal intensity (AgBem1-D1): 166 | SPOT peptide array binding signal intensity (AgBzz1-D1): 3720 | SPOT peptide array binding signal intensity (AgBzz1-D2): 825 | SPOT peptide array binding signal intensity (AgCyk3): 1 | SPOT peptide array binding signal intensity (AgFus1): 63.5 | SPOT peptide array binding signal intensity (AgHof1): 380 | SPOT peptide array binding signal intensity (AgHse1): 294 | SPOT peptide array binding signal intensity (AgLsb1): 1120 | SPOT peptide array binding signal intensity (AgLsb4): 313 | SPOT peptide array binding signal intensity (AgMyo5): 124 | SPOT peptide array binding signal intensity (AgNbp2): 4930 | SPOT peptide array binding signal intensity (AgRvs167): 191 | SPOT peptide array binding signal intensity (AgSho1): 650 | SPOT peptide array binding signal intensity (AgSla1-D1-D2): 274 | SPOT peptide array binding signal intensity (AgSla1-D3): 577 | SPOT peptide array binding signal intensity (CaAbp1-D1): 2320 | SPOT peptide array binding signal intensity (CaAbp1-D2): 4720 | SPOT peptide array binding signal intensity (CaBbc1): 1840 | SPOT peptide array binding signal intensity (CaBem1-D1): 78.5 | SPOT peptide array binding signal intensity (CaBzz1-D1): 7010 | SPOT peptide array binding signal intensity (CaBzz1-D2): 4680 | SPOT peptide array binding signal intensity (CaCyk3): 55 | SPOT peptide array binding signal intensity (CaFus1): 350 | SPOT peptide array binding signal intensity (CaHof1): 0.5 | SPOT peptide array binding signal intensity (CaHse1): 666 | SPOT peptide array binding signal intensity (CaLsb1): ≤ 0 | SPOT peptide array binding signal intensity (CaLsb4): 2700 | SPOT peptide array binding signal intensity (CaMyo5): 2.5 | SPOT peptide array binding signal intensity (CaNbp2): 3680 | SPOT peptide array binding signal intensity (CaRvs167): 127 | SPOT peptide array binding signal intensity (CaRvs167-3): 170 | SPOT peptide array binding signal intensity (CaSho1): 236 | SPOT peptide array binding signal intensity (CaSla1-D1-D2): 3850 | SPOT peptide array binding signal intensity (CaSla1-D3): 920 | SPOT peptide array binding signal intensity (ScAbp1): 3840 | SPOT peptide array binding signal intensity (ScBbc1): 835 | SPOT peptide array binding signal intensity (ScBem1-D1): 69 | SPOT peptide array binding signal intensity (ScBzz1-D1): 1610 | SPOT peptide array binding signal intensity (ScBzz1-D2): 75.5 | SPOT peptide array binding signal intensity (ScCyk3): 17.5 | SPOT peptide array binding signal intensity (ScFus1): 42.5 | SPOT peptide array binding signal intensity (ScHof1): 0.5 | SPOT peptide array binding signal intensity (ScHse1): 432 | SPOT peptide array binding signal intensity (ScLsb1): 819 | SPOT peptide array binding signal intensity (ScLsb2): 796 | SPOT peptide array binding signal intensity (ScLsb3): 3720 | SPOT peptide array binding signal intensity (ScLsb4): 95 | SPOT peptide array binding signal intensity (ScMyo3): 705 | SPOT peptide array binding signal intensity (ScMyo5): 471 | SPOT peptide array binding signal intensity (ScNbp2): 5640 | SPOT peptide array binding signal intensity (ScPex13): 482 | SPOT peptide array binding signal intensity (ScRvs167): 1640 | SPOT peptide array binding signal intensity (ScSho1): 2030 | SPOT peptide array binding signal intensity (ScSla1-D1-D2): 3510 | SPOT peptide array binding signal intensity (ScSla1-D3): 896 | SPOT peptide array binding signal intensity (SpAbp1-D1): 3020 | SPOT peptide array binding signal intensity (SpBbc1): 115 | SPOT peptide array binding signal intensity (SpBzz1-D1): 1740 | SPOT peptide array binding signal intensity (SpBzz1-D2): 713 | SPOT peptide array binding signal intensity (SpCyk3): 4 | SPOT peptide array binding signal intensity (SpHof1): 374 | SPOT peptide array binding signal intensity (SpHof1-2): 43.2 | SPOT peptide array binding signal intensity (SpHof1-3): 972 | SPOT peptide array binding signal intensity (SpHse1): 221 | SPOT peptide array binding signal intensity (SpLsb1): 1830 | SPOT peptide array binding signal intensity (SpLsb4): 925 | SPOT peptide array binding signal intensity (SpMyo1): 687 | SPOT peptide array binding signal intensity (SpNbp2): 173 | SPOT peptide array binding signal intensity (SpPex13): 220 | SPOT peptide array binding signal intensity (SpRvs167): 1300 | SPOT peptide array binding signal intensity (SpSla1-D1-D2): 1490 | SPOT peptide array binding signal intensity (SpSla1-D3): 2

Source: the supplement of paper PMC4466140
